Data on 40 molecules can be found in PubChem BioAssay (NCATS).

Calls of active or inactive are those of the source. Calls come from the whole dose curve.

This experiment in a line: Cell Proliferation Assay Versus the ED40515 IL2 Dependent ATL cell lines (AID 1053195). The following applies: ED40515 IL2-dependent ATL cells. An excerpt: Adult T-cell leukemia (ATL) develops in individuals infected with human T-cell lymphotropic virus-1 (HTLV-1). Clinically, ATL is subclassified into four subtypes: smoldering, chronic, lymphomatous, and acute. Two autocrine loops (IL-2/IL-2Ralpha and IL-15/IL-15Ralpha) and one paracrine stimulation loop that involves IL-9 expression by ATL cells and IL-9Ralpha expression on monocytes are required to maintain viability and proliferation in the smoldering and chronic forms of the disease. These assays examined the differential response profiles for the MIPE library of approved and investigational drugs versus an IL2 dependent and independent matched ATL cell line, with the current submission examining the differential response profiles for drugs on an IL2 dependent matched ATL cell line.
Plate log growing ED40515 +IL2 cells: 1000cells/ well in 5uL phenol red free RPMI +5% FBS +1x p/s, Glutamine using 1536 well white griener tissue culture plates and multidrop cassette acoustic dispensing Columns 1 and 3 DMSO Columns 2 and 4, 9.2 uM Bortezomib Incubate 48 hours for celltiter glo 37C with 5%CO2 and 95% humidity with low evaporation lids Dispense 3 uL per well of cell titer glo with multidrop Incubate for 15 minutes at RT Read on VL/2 using Luminesence Wheel (Filter A)
As to `COc1c(Cl)cc2c([nH]c3cnccc32)c1NC(=O)c1cccnc1C`, the Potency is 33.2 µM (active).
To `Cc1n[nH]c(C)c1Cc1sc2c(c1C(=O)N1C[C@H](O)CO1)c(=O)n(C)c(=O)n2CC(C)C` belongs 0.0019 µM (active); to `O=S(=O)(N=Cc1c(O)ccc2ccccc12)c1cccs1`, 20.9 µM (active); to `O=C(Nc1ccc(F)c(C(F)(F)F)c1)Nc1nnc(-c2ccncc2)s1`, 0.935 µM (active).
To `O=c1ncn2nc(Sc3ccc(F)cc3F)ccc2c1-c1c(Cl)cccc1Cl` belongs 16.6 µM (active); to `O=C(c1cc(Cc2n[nH]c(=O)c3ccccc23)ccc1F)N1CCN(C(=O)C2CC2)CC1`, 16.6 µM (active).
To `COc1ccc(-c2c(-c3ccc(O)cc3O)n[nH]c2C)cc1` belongs 2.09 µM (active).
As for `CCC(=O)N[C@H]1CC[C@H](C(=O)N(C)c2ccc(-c3nc4ccccc4o3)cc2)C1`, the Potency is 3.32 µM (active).
Take `Cc1cccc(-c2[nH]c(C(C)(C)C)nc2-c2ccc3nccnc3c2)n1`: the Potency was 16.6 µM (active).
With `COc1ccc(COc2cc3oc(=O)c4cc(C(C)O)ccc4c3cc2OC)cc1` (stereo not given) the figure was 18.7 µM (active); with `CS(=O)(=O)c1ccc(C(=O)Nc2ccc(Cl)c(-c3ccccn3)c2)c(Cl)c1`, 13.2 µM (active).
To `O=C(C=Cc1ccc(/C=C/C(=O)Nc2ccc(C3=NCCN3)cc2)cc1)Nc1ccc(C2=NCCN2)cc1` belongs 2.09 µM (active); to `CC[C@@H](C)[C@H](NC(=O)[C@H](CC1CCCCC1)NC(=O)c1ccno1)C(=O)N1CCC2(CCc3ccccc32)CC1`, 2.64 µM (active); to `C[C@]12CCC(=O)C=C1CC[C@@H]1[C@@H]2[C@@H](O)C[C@@]2(C)[C@H]1CC[C@]2(O)C(=O)CO`, 14.8 µM (active).
As for `O=C(Nc1cccnc1)N1CCC(Cc2cccc(Oc3ccc(C(F)(F)F)cn3)c2)CC1`, the Potency was 5.9 µM (active).
With `COc1ccccc1[C@H](c1cccc2ccccc12)[C@@](C)(C#N)C(=O)N1CCC(c2cccc(C(F)(F)F)c2)CC1` the figure was 2.64 µM (active); with `Cc1c(C)c2c(c(C)c1O)CCC(C)(COc1ccc(CC3SC(=O)NC3=O)cc1)O2` (stereo not given), 16.6 µM (active); with `Oc1cccc(-c2nc(N3CCOCC3)c3oc4ncccc4c3n2)c1`, 0.743 µM (active).
To `COc1ccc(-c2oc3cc(OC)ccc3c2C(=O)c2ccc(C#N)cc2)cc1` belongs 20.9 µM (active).
With `N#Cc1ccc(C(c2ccc(C#N)cc2)n2cncn2)cc1` the figure was 10.5 µM (active); with `Cc1ccc(-n2nc(C(C)(C)C)cc2NC(=O)Nc2ccc(OCCN3CCOCC3)c3ccccc23)cc1`, 26.4 µM (active).
As to `CCCS(=O)(=O)Nc1ccc(F)c(C(=O)c2c[nH]c3ncc(-c4ccc(Cl)cc4)cc23)c1F`, the Potency was 20.9 µM (active).
Regarding `NC(=O)c1ccc(-c2nc(-c3ccc4c(c3)OCO4)c(-c3ccccn3)[nH]2)cc1`, the Potency was 37.2 µM (active).
With `CCOc1ccc(Cc2cc([C@@H]3O[C@H](CO)[C@@H](O)[C@H](O)[C@@H]3O)ccc2Cl)cc1` the figure was 4.69 µM (active).
To `COc1ccc2nc(S(=O)Cc3ncc(C)c(OC)c3C)[nH]c2c1` (stereo not given) belongs 23.5 µM (active); to `Nc1cccc(S(=O)(=O)N2CCCN(S(=O)(=O)c3ccc4c(c3)OCCO4)CC2)c1`, 16.6 µM (active).
With `CC(c1cc2ccccc2s1)N(O)C(N)=O` (stereo not given) the figure was 67.9 µM (active); with `O=c1[nH]c(-c2ccc(C(F)(F)F)cc2)nc2c1CSCC2`, 26.4 µM (active).
For the molecule `CN(C)c1ccc(Nc2nc(N)n(C(=O)c3c(F)cccc3F)n2)cc1`, the Potency is 0.743 µM (active).
To `O=C(O)c1ccc(-c2c[nH]c3ccc(-c4ccccc4)cc23)cc1C1CCCC1` belongs 5.26 µM (active); to `COc1nc(-c2ccc3c(c2)OCO3)n(-c2ccc(NC(=O)CSc3ccccc3)cc2)n1`, 20.9 µM (active); to `CS(=O)(=O)c1cccc(CNc2nc(Nc3ccc4c(c3)CCC(=O)N4)ncc2C(F)(F)F)c1`, 3.32 µM (active).
Regarding `Nc1ncnc2nc(-c3ccc(N4CCOCC4)nc3)cc(-c3cccc(Br)c3)c12`, the Potency is 14.8 µM (active).
With `CC1(C)CNc2cc(NC(=O)c3cccnc3NCc3ccncc3)ccc21` the figure was 23.5 µM (active); with `Cc1cc(SCc2sc(-c3ccc(C(F)(F)F)cc3)nc2C)ccc1OCC(=O)O`, 26.4 µM (active); with `CN[C@@H](C)C(=O)N[C@H]1CCCC[C@H]2CC[C@@H](C(=O)N[C@@H](c3ccccc3)c3cn(CCCCc4ccc(CCCCn5cc([C@@H](NC(=O)[C@@H]6CC[C@@H]7CCCC[C@H](NC(=O)[C@H](C)NC)C(=O)N76)c6ccccc6)nn5)cc4)nn3)N2C1=O`, 23.5 µM (active).
To `CN(C(=O)c1ccc(F)cc1C(F)(F)F)C1CCN(c2nnc(-c3ccnn3C)c3ccccc23)CC1` belongs 2.96 µM (active); to `COc1cc(Nc2ncc3c(n2)-c2ccc(Cl)cc2C(c2c(F)cccc2OC)=NC3)ccc1C(=O)O`, 0.0066 µM (active); to `Cc1cc(-c2nnc3n2CCCCC3)c(C)n1-c1ccc(F)cc1`, 11.8 µM (active).
With `CNCc1ccc(-c2[nH]c3cc(F)cc4c3c2CCNC4=O)cc1` the figure was 20.9 µM (active).
